# Beta apoptosis: inhibitors of cytokine-induced beta cell apoptosis, primary screen, luminescence; protection from apoptosis, % (concentration not given with the values); INS-1E cytokine-induced death, ATP luminescence, 48 h; percent of positive-control rescue, neutral wells zero; 0.8% of 300,000 active;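 active means Every replicate reaches about 75%, or at least half do and their mean reaches it too, limit read from the data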;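 further: 0% = cytokine-treated negative control wells and 100% = positive control rescue; higher means more ATP so stronger rescue from cytokine killing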
# Mdm2 MdmX PPI: inhibitors of human Mdm2-MdmX association, primary screen, cell-based, luminescence, split luciferase, SaOS-2, uHTS. Protein Mdm4 (Homo sapiens) + E3 ubiquitin-protein ligase Mdm2 (Homo sapiens), …. SaOS-2 split-luciferase Mdm2/MdmX complementation. inhibition, % at 8 µM. 3% of 330,000 active;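 active means inhibition of at least 50% at 8 µM in the primary screen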
# Target sequence (O15151 whole entry, looked up): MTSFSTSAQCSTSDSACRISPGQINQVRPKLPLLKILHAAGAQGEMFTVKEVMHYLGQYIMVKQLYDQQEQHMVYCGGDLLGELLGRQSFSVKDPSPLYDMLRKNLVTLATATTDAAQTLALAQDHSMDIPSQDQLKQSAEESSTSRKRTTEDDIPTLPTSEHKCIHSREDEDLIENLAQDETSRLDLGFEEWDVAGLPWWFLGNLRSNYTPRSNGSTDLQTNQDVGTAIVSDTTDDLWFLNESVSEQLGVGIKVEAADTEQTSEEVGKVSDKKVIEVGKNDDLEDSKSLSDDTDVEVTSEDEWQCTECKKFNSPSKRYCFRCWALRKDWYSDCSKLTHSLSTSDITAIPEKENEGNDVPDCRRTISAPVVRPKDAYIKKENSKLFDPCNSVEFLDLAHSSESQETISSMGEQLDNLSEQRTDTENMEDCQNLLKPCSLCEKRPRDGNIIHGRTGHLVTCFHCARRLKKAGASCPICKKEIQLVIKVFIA
# Target sequence (Q00987 whole entry, looked up): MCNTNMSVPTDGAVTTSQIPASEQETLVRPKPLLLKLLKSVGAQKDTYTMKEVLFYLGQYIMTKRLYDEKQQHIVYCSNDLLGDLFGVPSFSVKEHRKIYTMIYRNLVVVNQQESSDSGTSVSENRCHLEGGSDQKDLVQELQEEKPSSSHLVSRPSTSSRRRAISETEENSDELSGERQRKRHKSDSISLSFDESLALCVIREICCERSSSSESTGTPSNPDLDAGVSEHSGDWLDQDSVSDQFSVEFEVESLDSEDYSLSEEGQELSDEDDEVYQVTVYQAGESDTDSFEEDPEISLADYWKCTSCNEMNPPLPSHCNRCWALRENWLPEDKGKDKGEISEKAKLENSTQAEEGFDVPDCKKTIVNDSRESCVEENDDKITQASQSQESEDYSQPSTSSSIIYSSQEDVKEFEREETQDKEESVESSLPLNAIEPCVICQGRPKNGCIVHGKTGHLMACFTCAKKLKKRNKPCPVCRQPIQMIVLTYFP
# 697 NFkB inh: inhibitors of PMA/ionomycin-induced NF-kB reporter, 697 cells, primary screen, B-cell NF-kB inhibitor project, cell-based, luminescence, uHTS; 0.33% of 330,000 active; inhibition, % at 4 µM; AID 435022, 2010; 697 B-cell NF-kB luciferase reporter, 16 h; in the data active means inhibition above about 35%
# Jurkat NFkB inh: inhibitors of induced NF-kB luciferase reporter, primary screen, TCR NF-kB activation inhibitor project, cell-based, luminescence, uHTS; Jurkat, PMA/ionomycin-induced NF-kB luciferase reporter; inhibition, % at 4 µM; 0.53% of 330,000 active; AID 435003, 2010; in the data active means inhibition above about 50%
# Gli-Sufu antag: Gli-Sufu pathway antagonists, primary screen, luciferase luminescence, Sufu-KO-LIGHT cells, uHTS; Sufu-KO-LIGHT fibroblasts, Gli luciferase reporter luminescence; inhibition, % at 5 µM; 0.74% of 340,000 active;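 active means inhibition above about 55%, limit read from the data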;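 further: 0% = DMSO-treated cells and 100% = wells with medium but no cells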
# Mdm2-MdmX conf: Mdm2-MdmX complex disruptors, retested hits, confirmation, luminescence, single concentration; shares compounds with Mdm2 MdmX PPI; Mdm2-MdmX binding, luminescent assay; inhibition, % at 8 µM; 55% of 10,000 active; AID 489028, 2010; in the data active means inhibition above about 40%
# FLuc counter: full-length luciferase signal inhibition, confirmation, counter-screen for Mdm2/MdmX interaction inhibitor project, cell-based, single concentration, SaOS-2 | shares compounds with Mdm2 MdmX PPI | SaOS-2 full-length luciferase counterscreen, luminescence | inhibition, % at 8 µM | 77% of 6,200 active | AID 504607, 2011;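 active means mean inhibition at 8 µM reaching about 37%, which flags the compound as non-specific, limit read from the data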;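 further: p53-null SaOS-2 cells with luciferase driven by a doxycycline-inducible promoter; compound on cells about two nights before reading with doxycycline added after day one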
# An asterisk follows results filed as active; . = no result given. A selection: hits, their analogues and other compounds. The true share with any hit is near 4%.
SMILES,Beta apoptosis,Mdm2 MdmX PPI,697 NFkB inh,Jurkat NFkB inh,Gli-Sufu antag,Mdm2-MdmX conf,others
CCOC(=O)CSc1nnc(SCCN2C(=O)c3ccccc3C2=O)s1,.,-1,0,-4,18,.,
Oc1c(N=NC(=S)Nc2ccccc2F)c2ccccc2n1Cc1ccccc1F,46,64*,22,6,18,48*,FLuc counter=46*
C=CCN1C(=O)C(=O)N(Cc2nc3ccccc3s2)C1=O,-2,-69,-100,-83,10,.,
CCOc1cccc(/C=N/NC(=O)c2cc(C3CC3)[nH]n2)c1O,96*,59*,-29,13,26,26,
O=C(NCCCN1CCOCC1)c1cccnc1,3,17,19,8,-10,.,
O=C1C(Oc2ccccc2)C(c2cccs2)N1Cc1ccc2c(c1)OCO2 (centres undefined),10,10,-11,0,1,.,
O=C(Nc1c(Br)cc2c(c1Br)Cc1ccccc1-2)C(Cl)Cl,.,.,.,.,-5,.,
NS(=O)(=O)c1cccc(NC(=O)CCS(=O)(=O)c2ccc(Cl)cc2)c1,-5,-11,4,8,.,.,
COc1ccc(-c2cc3ccccc3oc2=O)cc1NC(=O)c1ccc(Br)o1,10,59*,-90,-54,1,39,FLuc counter=23
CC(C)C(=O)NC(c1ccccc1)c1cc([N+](=O)[O-])c2cccnc2c1O (centres undefined),91*,81*,-74,13,2,72*,FLuc counter=42*
CCC(C(=O)NCc1ccco1)N(C(=O)CNS(=O)(=O)c1ccc(C)cc1)c1ccccc1F (centres undefined),1,6,1,18,-2,.,
O=C(NCc1ccccc1)C1CCN(S(=O)(=O)N2CCCCCC2)CC1,0,17,1,0,-4,.,
Cc1ccc(S(=O)(=O)N2CCCCC2)cc1C(=O)N(C)CC(=O)Nc1ccc(Cl)c(C(F)(F)F)c1,19,55*,-25,14,25,68*,FLuc counter=49*
COc1ccc(C(=O)NC2CCCc3ccccc32)c(OC)c1OC (centres undefined),2,4,2,7,3,.,
CCc1ccc(NC(=O)Cn2c(=O)c3cccn3c3ccccc32)cc1,20,66*,-42,2,2,61*,FLuc counter=55*
Cc1nc(SCC(=O)Nc2ccccc2C(F)(F)F)c(C#N)c(C)c1CC(=O)c1ccc(Br)cc1,11,53*,-9,2,.,10,
CCCc1sc(N/N=C/c2ccccn2)nc1-c1ccc(F)cc1,91*,69*,-22,-14,60*,36,FLuc counter=45*
O=C(CSc1nnc(-c2ccc3c(c2)OCO3)o1)Nc1c(F)cccc1F,2,-74,-18,-60,-18,.,
CC(=O)Nc1cccc(Nc2nc(-c3ccccc3F)nc3ccccc23)c1,6,14,19,-4,8,.,
COc1ccc(C(O)(C(C)C)C(CN2CCOCC2)c2ccc(Cl)cc2)cc1 (centres undefined),0,15,1,20,3,.,
Cc1ccc(Nc2nc3nonc3[nH]c2=O)cc1Cl,20,76*,-2,-5,-1,80*,FLuc counter=72*
CC[n+]1ccc(/C=C/c2c[nH]c3ccccc23)cc1,73,56*,-13,42,46,20,
Cc1cc(/C=C2\SC(=S)N(C)C2=O)c(C)n1-c1cccc(O)c1,-1,78*,-114,-46,-2,79*,FLuc counter=98*
CCOC(=O)c1[nH]c2c(c1C)C(=O)CC(c1ccc(OCC)c(OC)c1)C2 (centres undefined),3,24,16,3,8,.,
COc1ccc(NS(=O)(=O)c2cc(NC(=O)C3CCCO3)ccc2N2CCCC2)cc1 (centres undefined),-7,17,7,1,2,.,
Cc1csc(NC(=O)C2CC(=O)N(c3ccc(C)c(C)c3)C2)n1 (centres undefined),-4,10,-9,12,27,.,
S=C(NCCNCc1ccccc1)NC1CCCCC1,19,51*,-3,-2,.,11,
Cn1c(=O)c2c(nc(NCC3CCCC(CN)C3)n2Cc2ccc(Cl)cc2Cl)n(C)c1=O (centres undefined),27,58*,-92,21,13,42*,FLuc counter=65*
